Source: PubChem BioAssay AID1159580 (chemical genetic matrix, 2015)
About 2,000 (36%) of roughly 5,500 compounds were called active. Roughly 18% stayed inconclusive and do not appear here. No stated cut-off is given here; in the data, active means normalized growth mostly below about 0.91 (no sharp cut-off); inconclusive means no clear call, values can overlap the other calls; inactive means mostly above about 0.92. This is one part of the list.

Test: chemical genetic growth profiling, strain panel (AID 1159580);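 further: tested at 20 µM; growth read once vehicle control cultures reached saturation at 30 °C; 1 = growth at the plate median or of vehicle wells; lower values mean less growth of the strain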
Conditions: S. cerevisiae deletion strains, growth OD

Measured: normalized growth

CCC1(O)CC(OC2CC(N(C)C)C(OC3CC(O)C(OC4CCC(=O)C(C)O4)C(C)O3)C(C)O2)c2c(cc3c(c2O)C(=O)c2c(O)cccc2C3=O)C1C(=O)OC (stereo not drawn)
inactive: locus YAL013W, strain DEP1, hits give low values 0.986 | locus YBR021W, strain FUR4, hits give low values 1.07 | locus YBR229C, strain ROT2, hits give low values 1 | locus YCL029C, strain bik1, hits give low values 1 | locus YDL035C, strain GPR1, hits give low values 0.978 | locus YDL074C, strain BRE1, hits give low values 0.998 | locus YDL101C, strain DUN1, hits give low values 0.992 | locus YDL134C, strain PPH21, hits give low values 1.01 | locus YDL185W, strain tfp1, hits give low values 1.01 | locus YDL192W, strain arf1, hits give low values 1.01 | locus YDR101C, strain arx1, hits give low values 1.01 | locus YDR150W, strain NUM1, hits give low values 1 | locus YDR162C, strain NBP2, hits give low values 0.981 | locus YDR318W, strain mcm21, hits give low values 1.01 | locus YDR388W, hits give low values 1.01 | locus YDR502C, strain sam2, hits give low values 1 | locus YEL061C, strain CIN8, hits give low values 1.01 | locus YER110C, hits give low values 1.01 | locus YER155C, strain BEM2, hits give low values 1.01 | locus YER167W, strain BCK2, hits give low values 1.01 | locus YGL078C, strain dbp3, hits give low values 1.01 | locus YGL086W, strain mad1, hits give low values 0.992 | locus YGL248W, strain PDE1, hits give low values 0.981 | locus YGR135W, strain pre9, hits give low values 1.01 | locus YGR229C, strain SMI1, hits give low values 0.96 | locus YGR252W, strain gcn5, hits give low values 1.03 | locus YHR030C, strain SLT2, hits give low values 1 | locus YHR079C, strain IRE1 (second series), hits give low values 1.01 | locus YHR094C, strain hxt1, hits give low values 1.01 | locus YHR129C, strain ARP1, hits give low values 0.995 | locus YHR200W, strain rpn10, hits give low values 1.01 | locus YIL066C, strain RNR3, hits give low values 1 | locus YIL073C, strain SPO22, hits give low values 1.04 | locus YIL125W, strain kgd1, hits give low values 1 | locus YIR030C, strain dcg1, hits give low values 1.01 | locus YJL095W, strain BCK1, hits give low values 0.983 | locus YJL134W, strain LCB3, hits give low values 1.01 | locus YJL168C, strain set2, hits give low values 1.01 | locus YJL187C, strain SWE1 (second series), hits give low values 0.998 | locus YJR043C, strain POL32, hits give low values 0.986 | locus YJR075W, strain HOC1, hits give low values 0.975 | locus YKL009W, strain mrt4, hits give low values 1.01 | locus YKL068W, hits give low values 1 | locus YKL085W, strain MDH1 (second series), hits give low values 0.993 | locus YKL085W, strain MDH1, hits give low values 0.993 | locus YKR001C, strain vps1, hits give low values 1.01 | locus YLR039C, strain RIC1, hits give low values 0.981 | locus YLR058C, strain SHM2, hits give low values 1 | locus YLR102C, strain apc9, hits give low values 1.01 | locus YLR262C, strain YPT6, hits give low values 0.958 | locus YLR268W, strain sec22, hits give low values 0.98 | locus YLR330W, strain CHS5, hits give low values 1 | locus YLR342W, strain FKS1 (second series), hits give low values 0.976 | locus YLR371W, strain rom2, hits give low values 1.01 | locus YLR418C, strain cdc73, hits give low values 1.01 | locus YML016C, strain PPZ1, hits give low values 0.997 | locus YML124C, strain tub3, hits give low values 0.999 | locus YMR078C, strain ctf18, hits give low values 1.01 | locus YMR223W, strain ubp8, hits give low values 1 | locus YMR263W, strain SAP30, hits give low values 0.998 | locus YMR307W, strain GAS1, hits give low values 0.601 | locus YNL067W, strain RPL9B, hits give low values 0.992 | locus YNL233W, strain BNI4, hits give low values 0.997 | locus YNL250W, strain rad50, hits give low values 0.999 | locus YNL271C, strain bni1, hits give low values 1 | locus YNL298W, strain CLA4, hits give low values 1.02 | locus YNL307C, strain MCK1, hits give low values 1.01 | locus YNR052C, strain pop2, hits give low values 0.996 | locus YOL006C, strain TOP1, hits give low values 0.812 | locus YOL012C, strain htz1 0.589 | locus YOL147C, strain pex11, hits give low values 1.01 | locus YOR061W, strain CKA2, hits give low values 1 | locus YOR069W, strain VPS5, hits give low values 1 | locus YOR136W, strain idh2, hits give low values 1 | locus YOR144C, strain elg1, hits give low values 1 | locus YOR184W, strain ser1, hits give low values 0.982 | locus YOR316C, strain cot1, hits give low values 1.01 | locus YPR119W, strain clb2, hits give low values 1.02 | locus YPR141C, strain kar3, hits give low values 0.986 | locus YPR163C, strain tif3, hits give low values 1.02 | locus YPR167C, strain met16, hits give low values 1 | strain wtn01, hits give low values 0.983
active: locus YML032C, strain rad52, hits give low values 0.893
